PubChem BioAssay AID686978 (National Center for Advancing Translational Sciences (NCATS), 2013)
Among all 420,000 compounds or so, about 64,000 (15%) were called active. Another 27% or so got no clear call; they are omitted. The call rests on the fitted dose curve; in most records, active means well fitted inhibition curve with a large enough effect; inconclusive means small, poorly fitted or top-dose-only effect; inactive means flat fitted curve, though single readings scatter. Only a sample is shown. Where a call stands in place of a potency, no number is given.

experiment: qHTS for Inhibitors of human tyrosyl-DNA phosphodiesterase 1 (TDP1): qHTS in cells in absence of CPT; conditions: DT40 Tdp1-/- hTDP1 cells, no CPT, ATP luminescence, 48 h; activity change, negative = growth inhibition: at 46.2 µM (top of the series); further: nearly all actives have a fitted effect of over 55% in size
Outline: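 Compound effects on proliferation are scored in DT40 Tdp1-/-;hTDP1 cells in the absence of CPT. ATP levels (CellTiter-Glo luminescence) are recorded after a ≥48 hr, 37 °C incubation.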
Potency means the concentration at half of the fitted maximal effect.

SMILES	Potency
CCc1nn(CCCC(=O)NC(C)c2ccccc2)c(=O)c2cc3occc3n12 (stereo not given)	inactive
CCOC(=O)c1cc2cc(OC)ccc2n1C1CCN(C)CC1	18.4 µM (active)
CC1CCCN(Cc2c(O)ccc3c(=O)c(Oc4ccc(C(C)(C)C)cc4)c(C(F)(F)F)oc23)C1 (stereo not given)	inactive
COc1cccc(OC)c1C(=O)OCC(=O)/C(C#N)=C(\C)N	inactive
O=C(CSc1ncn[nH]1)Nc1ccc(Br)cc1Br	inactive
CCCCNC(=O)c1cc(-c2ccc(Cl)c(Cl)c2)on1	inactive
CC(=O)c1nnn(-c2ccc(Cl)cc2C#N)c1C	inactive
CCOc1ccc2cc(C#N)c(SCC(=O)OC)nc2c1	inactive
C/C(=N\Nc1ccc(Cl)nn1)c1ccccc1O	0.58 µM (active)
O=C1CCC/C(=N\NC(=O)NC2CCCCC2)C1	inactive
CC(C)CN(C(=O)CSc1nncn1C)C1CCS(=O)(=O)C1 (stereo not given)	inactive
O=C(Nc1c(Br)cc2c(c1Br)Cc1ccccc1-2)C(F)(F)F	inactive
CCN(CC(=O)Nc1ccc2c(c1)OCO2)S(=O)(=O)c1ccccc1	inactive
COC(=O)c1nc(NC(=O)c2ccc(Cl)cc2)n[nH]1	inactive
Brc1ccccc1/C=N/Nc1nc2ccccc2o1	inactive
O=c1oc2cc(O)ccc2cc1-c1ccc(F)cc1	14.6 µM (active)
COc1ccc(S(=O)(=O)N2CCC(C(=O)NCCC(=O)Nc3ccccc3OC)CC2)cc1	inactive
Cc1ccc(NC(=O)COc2ccc(/C=C3/NC(=O)NC3=O)cc2)cc1	inactive
Cc1ccc(C(CNC(=O)Nc2cccc(C)c2)N2CCN(C)CC2)cc1 (stereo not given)	inactive
CC(C)Cc1nnc(NC(=O)CN2C(=O)NC3(CCCCC3)C2=O)s1	inactive
CCCn1nnc(NC(=O)COc2ccc(CC)cc2)n1	inactive
CCc1cccc(C)c1NS(=O)(=O)c1ccc(-c2cc(C)no2)s1	0.517 µM (active)

SMILES	Potency
O=C(Cn1nc(C(F)(F)F)c2c1CCC2)NCc1ccc(F)cc1	inactive
CCOC(=O)c1cnc2nc(SCc3ccccc3Cl)[nH]n2c1=O	inactive
CC(=O)Nc1ccc(S(=O)(=O)N2CCN(S(=O)(=O)c3cccs3)CC2)cc1	inactive
Oc1ccc(Cl)cc1/C=N/c1nc2ccccc2[nH]1	inactive
NC(=O)c1ccsc1NC(=O)c1ccco1	inactive
O=C(/C=C/Nc1ccccc1)c1cnc(-c2ccccc2)s1	inactive
Cc1nc2ccc(S(=O)(=O)NC(C(=O)N3CCCCCC3)C(C)C)cc2s1 (stereo not given)	inactive
CCOC(=O)C1CCN(C(=O)Cn2cc(C#N)c3ccccc32)CC1	inactive
CC(C)=C1C2CCC1C1C(=O)N(NC(=O)c3ccco3)C(=O)C21 (stereo not given)	inactive
C=CCn1c2c(c3ccccc31)CCC2	inactive
CC(C)(C)Cc1c(C2CCCCC2)nc2ccc(Br)cn12	inactive
C/C(CC(O)(/C=N/O)c1ccccc1)=N\O (stereo not given)	inactive
CCc1nc2ccc(C(=O)Nc3ccc(OC)c(OC)c3)cn2c1N(C)C(=O)c1cccc(OC)c1	inactive
Cc1ccc(C(=O)COC(=O)c2cccc(N3C(=O)c4c(C)nc5ccccc5c4C3=O)c2)cc1C	inactive
Nc1ccc(S(=O)(=O)NC(=O)c2ccccc2)cc1	inactive
O=c1[nH]c2cccnc2n1-c1ccc([N+](=O)[O-])cc1	inactive
O=C(NCc1ccc2c(c1)OCO2)c1sccc1Br	inactive
CC1(Oc2ccccc2-c2ccno2)CCN(Cc2ccc(-c3ccccc3)o2)C1 (stereo not given)	23.1 µM (active)
COc1ccc(-c2cn3nc(N4CCCC(C(=O)NCCCOC(C)C)C4)sc3n2)cc1 (stereo not given)	18.4 µM (active)
COc1ccc(Sc2ccc(NC(=O)c3cccc(Cl)c3)cc2C#N)cc1	23.1 µM (active)
CC(=O)N1C[C@@H](CO)[C@@H](N(C)C(=O)c2ccco2)C[C@H]1c1ccccc1	inactive
CCOC(=O)CNC(=O)CN1C(=O)CCSc2ccccc21	inactive

SMILES	Potency
Cc1ccc(NC(=O)C(C)OC(=O)C2CC3CCCC(C2)C3=O)cc1S(=O)(=O)N1CCOCC1 (stereo not given)	inactive
NC(=O)CCN1CCN(S(=O)(=O)/C=C/c2ccccc2)CC1	inactive
COc1cc(OC)cc(C(=O)NCC(=O)OCc2csc(-c3ccccc3)n2)c1	23.1 µM (active)
O=C(Nc1ccon1)c1cccc(Cl)c1	inactive
O=C(NCc1ccncc1)NC12CC3CC(CC(C3)C1)C2	inactive
CC1(C(=O)O)CCN1C(=O)/C=C/c1ccccc1 (stereo not given)	inactive
CC(=O)Oc1cccc(C(=O)Nc2ccccc2NC(=O)c2cccc(OC(C)=O)c2)c1	inactive
COc1ccc(C)cc1S(=O)(=O)N1CCN(S(=O)(=O)c2cc(C(=O)O)ccc2C)CC1	inactive
Cc1cccc(CS(=O)(=O)c2ncc(Cl)c(C(=O)Nc3ccc(F)cc3)n2)c1	1.84 µM (active)
COc1ccc(C(=O)Nc2nonc2-c2ccc(OC)c(OC)c2)cc1Cl	23.1 µM (active)
CCOc1ccc(Nc2nc(Cc3nnc(SCC(=O)NC4CCCC4)n3C)cs2)cc1	inactive
Cc1c(O)cc2c(c1C)O[C@](C)(CCC[C@H](C)CCC[C@H](C)CCCC(C)C)CC2	inactive
COc1ccc(-c2nnc(-c3ccc4ccccc4c3)o2)cc1	inactive
CC1CCN(C(=O)c2cccc(S(=O)(=O)N3CCCc4ccccc43)c2)CC1	11.6 µM (active)
CC(C)(C)NC(=O)COc1ccc(CNc2ccc3[nH]c(=O)[nH]c3c2)cc1	inactive
O=C(CN1C(=O)NC2(CCOc3ccccc32)C1=O)Nc1cccc([N+](=O)[O-])c1 (stereo not given)	20.6 µM (active)
Cc1ccc(C)c(S(=O)(=O)n2nc(C)c(S(=O)(=O)N3CCC(C)CC3)c2C)c1	inactive
CC(=O)c1cccc(Nc2ccc3cc(S(=O)(=O)N4CCC(C)CC4)ccc3n2)c1	16.4 µM (active)
COc1cc(NC(=O)c2cncc(-c3ccc(C#N)cc3)c2)cc(C(=O)Nc2cccc(C(F)(F)F)c2)c1	10.3 µM (active)
COc1ccccc1CN1CCCC(N2CCN(c3ccc(F)cc3)CC2)C1 (stereo not given)	inactive
FC(F)(F)c1cccc(-c2nc(COc3ccc(Cl)cc3Cl)no2)c1	inactive
